Bioassay records (PubChem)
USP10 block: inhibitors of human USP10 deubiquitinase. Ubiquitin carboxyl-terminal hydrolase 10 (Homo sapiens), Q14694. purified USP10, Ub-rhodamine fluorescence, 60 min. inhibition, % at 20 µM. 47,000 tested, 1.1% active. AID 1645856, 2021
OTUD3 inh: inhibitors of human OTUD3 deubiquitinase | OTU domain-containing protein 3 (Homo sapiens), Q5T2D3 | purified OTUD3, Ub-rhodamine fluorescence, 2 h | inhibition, % at 25 µM | 47,000 tested, 0.7% active | AID 1645858, 2021
UCHL1 inh: inhibitors of human UCHL1 deubiquitinase; Ubiquitin carboxyl-terminal hydrolase isozyme L1 (Homo sapiens), P09936; purified UCHL1, Ub-rhodamine cleavage fluorescence; inhibition, % at 20 µM; 47,000 tested, 0.2% active; AID 1645859, 2021
USP7 inh: inhibitors of human USP7 deubiquitinase | Ubiquitin carboxyl-terminal hydrolase 7 (Homo sapiens), Q93009 | purified USP7, Ub-rhodamine cleavage fluorescence | inhibition, % at 20 µM | 47,000 tested, 0.3% active
USP8 inh: inhibitors of human USP8 deubiquitinase | inhibition, % at 20 µM | Ubiquitin carboxyl-terminal hydrolase 8 (Homo sapiens), P40818 | 47,000 tested, 4.2% active | purified USP8, Ub-rhodamine cleavage fluorescence, 30 min
Active calls of the source: *. Sampled rows, rich in hits. Any-hit rate of the full collection: about 5%. Cut-off read from the data, not from the text of the source: active = inhibition above about 30%; inactive = the rest.

How did O=C1C/C(=C\c2cccc(Cl)c2)Cc2ccccc21 do in these assays?
USP10 block: 15; OTUD3 inh: 27; UCHL1 inh: 11; USP7 inh: 10; USP8 inh: 34*

What do the screens show for `O=C(Nc1cccc(Cl)c1)N1CCC(c2cc(-c3ccco3)n[nH]2)CC1`?
USP10 block: -5; OTUD3 inh: 33*; UCHL1 inh: -12; USP7 inh: -7; USP8 inh: 80*

How did O=C(O)Cc1ccc(NC(=O)C2Cc3ccccc3C(=O)O2)cc1 (stereo not drawn) do in these assays?
USP10 block: 1; OTUD3 inh: 3; UCHL1 inh: 2; USP7 inh: 5; USP8 inh: -13

How did O=[N+]([O-])c1cccc(-c2nnc(-c3ccccn3)o2)c1 do in these assays?
USP10 block: 1; OTUD3 inh: 0; UCHL1 inh: -1; USP7 inh: -7; USP8 inh: -116

How did Cc1nc2ccccc2n1CCC(=O)NC(C)c1ccccc1 (stereo not drawn) do in these assays?
USP10 block: 0; OTUD3 inh: 12; UCHL1 inh: 1; USP7 inh: 2; USP8 inh: 2

How did COc1ccc(Cc2nnc(NC(C)c3ccccc3)[nH]c2=O)cc1 (stereo not drawn) do in these assays?
USP10 block: 31*; OTUD3 inh: 10; UCHL1 inh: 4; USP7 inh: 15; USP8 inh: 67*

What do the screens show for `COc1ccc(-c2cc3nc([C@@H](C)NC(=O)c4ccc5c(c4)OCO5)nn3cn2)cc1`?
USP10 block: 1; OTUD3 inh: 21; UCHL1 inh: 0; USP7 inh: -34; USP8 inh: 32*

How did COc1cccc(-c2nc(C(N)=O)c3[nH]c(=O)n(-c4ccc5c(c4)OCO5)c3n2)c1O do in these assays?
USP10 block: 0; OTUD3 inh: 7; UCHL1 inh: 4; USP7 inh: 4; USP8 inh: 31*

What do the screens show for `Cc1ccc(NS(=O)(=O)c2cccc(C(=O)NC3CCN(Cc4ccccc4)CC3)c2)c(C)c1`?
USP10 block: 0; OTUD3 inh: -5; UCHL1 inh: 7; USP7 inh: 2; USP8 inh: -1

What do the screens show for `Cc1cccc(NC(=O)CCCc2nnc3c(=O)n(-c4cccc(F)c4)ccn23)c1`?
USP10 block: 5; OTUD3 inh: -4; UCHL1 inh: 11; USP7 inh: 19; USP8 inh: 61*

How did COc1ccc(CCNC(=O)Cn2c(=O)c3sccc3n(Cc3cccc([N+](=O)[O-])c3)c2=O)cc1OC do in these assays?
USP10 block: 32*; OTUD3 inh: 30; UCHL1 inh: 3; USP7 inh: 2; USP8 inh: 27

What do the screens show for `Cc1ccccc1NC(=O)Cn1c(=O)c2c(ncn2C2CCCC2)n(Cc2ccccc2)c1=O`?
USP10 block: 7; OTUD3 inh: 12; UCHL1 inh: 1; USP7 inh: -39; USP8 inh: 39*

What do the screens show for `CCOC(=O)c1ccc(NC(=O)Cn2c(=O)n(-c3ccc(CC(=O)NCc4ccco4)cc3)c(=O)c3ccccc32)cc1`?
USP10 block: 33*; OTUD3 inh: 15; UCHL1 inh: 0; USP7 inh: 9; USP8 inh: 58*

What do the screens show for `CCc1ccccc1NC(=O)CN1C(=O)C2CCCC2=Nc2ccccc21` (stereo not drawn)?
USP10 block: 34*; OTUD3 inh: 6; UCHL1 inh: 0; USP7 inh: 11; USP8 inh: 34*

Results for Cc1cc(C(=O)NC2CCN(Cc3ccccc3)CC2)c(C)o1 ?
USP10 block: -11; OTUD3 inh: -12; UCHL1 inh: -4; USP7 inh: -4; USP8 inh: -7

What do the screens show for `COc1ccc2[nH]cc(C(=O)c3ccc(F)cc3)c(=O)c2c1`?
USP10 block: 1; OTUD3 inh: -1; UCHL1 inh: -2; USP7 inh: 4; USP8 inh: 2

What do the screens show for `O=[N+]([O-])c1ccccc1C(c1c[nH]c2ccccc12)c1c[nH]c2ccccc12`?
USP10 block: -3; OTUD3 inh: -3; UCHL1 inh: 6; USP7 inh: -4; USP8 inh: 82*

How did OC(c1ccccn1)c1c[nH]c2ccccc12 (stereo not drawn) do in these assays?
USP10 block: -2; OTUD3 inh: -13; UCHL1 inh: -3; USP7 inh: -7; USP8 inh: 0

Results for COc1ccc(CCNC(=O)c2c(N)n(-c3cccc(F)c3)c3nc4ccccc4nc23)cc1 ?
USP10 block: -2; OTUD3 inh: -59; UCHL1 inh: 7; USP7 inh: 1; USP8 inh: 36*

What do the screens show for `O=C(NCCc1ccccc1F)c1ccc(N2C(=O)CCS2(=O)=O)cc1`?
USP10 block: 6; OTUD3 inh: 7; UCHL1 inh: 0; USP7 inh: 1; USP8 inh: 12

How did CCOc1ccc(NC(=O)COC(=O)C2(c3ccc(F)cc3)CCCC2)cc1 do in these assays?
USP10 block: 14; OTUD3 inh: 7; UCHL1 inh: 5; USP7 inh: 8; USP8 inh: 6

Results for CC1(C(=O)NC2CCCC2)CCC(=O)N1CCCc1ccccc1 (stereo not drawn) ?
USP10 block: 0; OTUD3 inh: -3; UCHL1 inh: -5; USP7 inh: -12; USP8 inh: -12

Results for O=C(Nc1cccnc1)c1[nH]nc2c1COc1ccccc1-2 ?
USP10 block: -1; OTUD3 inh: -48; UCHL1 inh: -16; USP7 inh: -33; USP8 inh: -10

Results for Cc1ccc(N(C)S(=O)(=O)C2CCS(=O)(=O)C2)cc1 (stereo not drawn) ?
USP10 block: 2; OTUD3 inh: 13; UCHL1 inh: 0; USP7 inh: -1; USP8 inh: -11

What do the screens show for `O=C(CCCn1c(=O)c2ccccc2n(CC(=O)NCc2ccccc2Cl)c1=O)NCc1ccc2c(c1)OCO2`?
USP10 block: 57*; OTUD3 inh: 26; UCHL1 inh: 6; USP7 inh: 27; USP8 inh: 73*

How did Cc1cccc2[nH]c3c(N4CCN(c5ccc(F)cc5)CC4)ncnc3c12 do in these assays?
USP10 block: 6; OTUD3 inh: -4; UCHL1 inh: 7; USP7 inh: 6; USP8 inh: 2

How did Cn1ccc2ccn(CC(=O)Nc3cccc(Cl)c3)c(=O)c21 do in these assays?
USP10 block: 1; OTUD3 inh: 0; UCHL1 inh: 1; USP8 inh: 1

How did COc1cccc(CNc2ccc(-c3nc(-c4ccccc4)no3)nn2)c1 do in these assays?
USP10 block: 12; OTUD3 inh: -14; UCHL1 inh: 3; USP7 inh: 24; USP8 inh: 76*

How did COc1ccc(-c2nc3n(n2)C(CC(=O)Nc2cccc4ccccc24)C(=O)N3)cc1 (stereo not drawn) do in these assays?
USP10 block: 41*; OTUD3 inh: 19; UCHL1 inh: 1; USP7 inh: 7; USP8 inh: 51*

Results for C/C=C/C=C/[C@@H]1Cc2cc(O)cc(O)c2O1 ?
USP10 block: 33*; OTUD3 inh: 87*; UCHL1 inh: 61*; USP7 inh: -76; USP8 inh: 74*

Results for Brc1ccc(Nc2nc(-c3ccccn3)nc3ccccc23)cc1 ?
USP10 block: 20; OTUD3 inh: 51*; UCHL1 inh: 4; USP7 inh: 16; USP8 inh: 93*

Results for CCCCc1c(O)c2cnn(-c3ccccc3)c2[nH]c1=O ?
USP10 block: 0; OTUD3 inh: -8; UCHL1 inh: 0; USP7 inh: 2; USP8 inh: -1
